Measurements reported in PubChem BioAssay.
Where “and” joins values, the source holds several entries; their conditions need not be identical. Equal values may be shown once. Calls of active or inactive are those of the source.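 How the source made its calls, unless noted: active means mean z-score across replicates of 1.96 or higher in either the MELAS or the Rieske mutant cell line; inactive means the rest.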 Where a SMILES comes first, the peptide text is derived from it. The star is where a group is joined. Cbz = O=C(OCc1ccccc1)*

Columns and labels:
[1] = sensitizers of A549 cells to miR-34 induction, primary screen, imaging, A549 dox-inducible miR-34, nuclei and caspase counts (AID 1347080;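 active means compounds whose cell count with miR-34 switched on is under 0.7 times the count with it off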); conditions: A549 miR-34 inducible, Hoechst nuclei count, 48 h
[2] = survival rescue of mitochondrial mutant cells in low glucose, primary screen, MELAS cybrids, Rieske KO mouse fibroblasts, CellTiter-Glo (AID 1508586);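 further: z relative to plate mean and SD of compound and empty wells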
[3] = stronger effect = lower value, cell number ratio, induced over uninduced
[4] = measured here: relative caspase fold change +Dox/-Dox
[5] = measured here: total cells with miR-34 induction, stronger effect = lower value
[6] = measured here: total cells without miR-34 induction
[7] = MELAS cybrid survival, CellTiter-Glo 48 h, stronger effect = higher value
[8] = Rieske KO mouse fibroblast survival, CellTiter-Glo 72 h
Further: test concentration not given here.

Row | SMILES | fold change [1, 3] | fold change [1, 4] | cell count [1, 5] | cell count [1, 6] | z-score [2, 7] | z-score [2, 8]
1 | Cn1c(=O)cc(N2CCCC(N)C2)n(Cc2cc(F)ccc2C#N)c1=O (centres undefined) | 0.894 (inactive) | 0.61 | 8440 | 9440 | -0.335 (inactive) | 1.48
2 | COC1C=CO[C@@]2(C)Oc3c(C)c(O)c4c(O)c(c(C=NN5CCN(C)CC5)c(O)c4c3C2=O)NC(=O)C(C)=CC=CC(C)C(O)C(C)C(O)C(C)C(OC(C)=O)C1C (some centres undefined) | 0.973 (inactive) | 0.46 | 7970 | 8200 | -0.298 (inactive) | 0.515
3 | N#Cc1ccc2[nH]c(O)c(-c3ccc(CN4CCOCC4)cn3)c2c1 | 0.757 (inactive) | 0.717 | 2200 | 2900 | 1.12 (inactive) | -0.87
4 | CC(CCC(=O)O)[C@H]1CC[C@H]2[C@@H]3C(O)C[C@@H]4CC(O)CC[C@]4(C)[C@@H]3CC[C@]12C (some centres undefined) | 0.91 (inactive) | 1.28 | 8880 | 9760 | -0.306 (inactive) | 0.756
5 | COC1=CC(=O)CC(C)[C@@]12Oc1c(Cl)c(OC)cc(OC)c1C2=O (some centres undefined) | 0.974 (inactive) | 0.639 | 8290 | 8510 | -0.169 (inactive) | -0.138
6 | CC(=O)OC1C[C@@H]2CC[C@@H]3[C@@H](CC[C@]4(C)C(OC(C)=O)C([N+]5(C)CCCCC5)C[C@@H]34)[C@@]2(C)CC1N1CCCCC1 (some centres undefined) | 0.894 (inactive) | 1.12 | 8090 | 9050 | -0.47 (inactive) | -0.53
7 | O=C(CCc1ccc(O)cc1)c1c(O)cc(O)cc1OC1OC(CO)C(O)C(O)C1O (centres undefined) | 0.988 (inactive) | 0.673 | 10200 | 10400 | -0.378 (inactive) | 0.518
8 | C=C(C)C1CC[C@]2(C(=O)O)CC[C@]3(C)[C@H](CC[C@@H]4[C@@]5(C)CCC(O)C(C)(C)[C@@H]5CC[C@]43C)[C@@H]12 (some centres undefined) | 0.87 (inactive) | 0.918 | 6780 | 7790 | -0.0804 (inactive) | -0.141
9 | COc1ccc(-c2cc(=O)c3c(O)cc(OC4OC(COC5OC(C)C(O)C(O)C5O)C(O)C(O)C4O)cc3o2)cc1O (centres undefined) | 0.912 (inactive) | 0.985 | 7570 | 8300 | -0.28 (inactive) | 0.179
10 | CC(C=CC1=C(C)CCCC1(C)C)=CC=CC(C)=CC(=O)O | 0.957 (inactive) and 0.887 (inactive) | 0.963 and 0.861 | 6860 and 8040 | 7170 and 9070 | -0.296 (inactive) and 0.176 (inactive) | 0.231 and 0.975
11 | C=C1CCC(O)CC1=CC=C1CCC[C@@]2(C)[C@H]1CC[C@H]2C(C)CCCC(C)(C)O (some centres undefined) | 0.933 (inactive) | 0.682 | 7650 | 8200 | -0.475 (inactive) | 0.00368
12 | CN1CCN(C(=O)c2cc3cc(Cl)ccc3[nH]2)CC1 | 1 (inactive) | 0.614 | 8330 | 8310 | -0.282 (inactive) | -0.0205
13 | COc1cc2c(cc1OC)CC(=O)N(CCCN(C)CC1Cc3cc(OC)c(OC)cc31)CC2 (centres undefined) | 0.865 (inactive) | 1.23 | 8090 | 9350 | -0.285 (inactive) | 0.346
14 | CON=C(C(=O)NC1C(=O)N2C(C(=O)OCOC(=O)C(C)(C)C)=C(C=Cc3scnc3C)CS[C@H]12)c1csc(N)n1 (some centres undefined) | 0.852 (inactive) | 0.561 | 7580 | 8900 | -0.26 (inactive) | 0.818
15 | OCC(O)C(O)C(O)C(O)CO (centres undefined) | 0.977 (inactive) and 0.927 (inactive) | 0.781 and 0.815 | 7830 and 9620 | 8020 and 10400 | -0.426 (inactive) and -0.241 (inactive) | -0.124 and 0.173
16 | O=C(NCc1cccc(O)c1)Nc1nc(-c2ccncc2)cs1 | 0.899 (inactive) | 0.419 | 2990 | 3330 | 0.152 (inactive) | -1.61
17 | COc1cc(C2c3cc4c(cc3C(O[C@@H]3O[C@@H]5COC(C)O[C@H]5C(O)C3O)[C@H]3COC(=O)[C@H]23)OCO4)cc(OC)c1O (some centres undefined) | 0.94 (inactive) | 1.28 | 2100 | 2240 | -0.7 (inactive) | -0.559
18 | CNCc1cc(-c2ccccc2F)n(S(=O)(=O)c2cccnc2)c1 | 0.924 (inactive) | 0.437 | 8460 | 9150 | -0.328 (inactive) | 0.241
19 | CC1C[C@H]2[C@@H]3CCC4=CC(=O)C=C[C@]4(C)[C@]3(Cl)C(O)C[C@]2(C)[C@]1(OC(=O)c1ccco1)C(=O)CCl (some centres undefined) | 0.916 (inactive) | 0.877 | 4380 | 4780 | -0.46 (inactive) | -0.518
20 | Cc1ccc(C(=O)NCCCCCC(=O)Nc2ccccc2N)cc1 | 0.986 (inactive) | 0.44 | 4890 | 4960 | -0.614 (inactive) | -2
21 | CC(CNC(=O)c1cccnc1)NC(=O)c1cccnc1 (centres undefined) | 0.92 (inactive) | 1.03 | 9140 | 9930 | -0.163 (inactive) | -0.298
22 | O=C(C=Cc1ccccc1)NC(NC(=S)Nc1cccc2cccnc12)C(Cl)(Cl)Cl (centres undefined) | 0.979 (inactive) | 0.343 | 6780 | 6920 | -0.276 (inactive) | 0.21

Row | SMILES | fold change [1, 3] | fold change [1, 4] | cell count [1, 5] | cell count [1, 6] | z-score [2, 7] | z-score [2, 8]
23 | O=C(C=Cc1ccc(O)cc1)c1ccc(O)cc1O | 0.99 (inactive) | 0.784 | 8890 | 8980 | -0.337 (inactive) | 0.414
24 | CCCC(Nc1nc(-c2ccc(NC(=O)NCC)c(OC)c2)ncc1C)c1cccnc1 (centres undefined) | 1.06 (inactive) | 0.656 | 1450 | 1370 | 2.93 (active) | -1.09
25 | CC(C)(F)CC(NC(c1ccc(-c2ccc(S(C)(=O)=O)cc2)cc1)C(F)(F)F)C(=O)NC1(C#N)CC1 (centres undefined) | 0.826 (inactive) | 0.999 | 7020 | 8500 | -0.379 (inactive) | -0.123
26 | C=C1C(=CC=C2CCC[C@]3(C)C(C(C)CCCC(C)(C)O)CC[C@@H]23)CC(O)CC1O (some centres undefined) | 0.915 (inactive) | 1.06 | 6550 | 7160 | -0.468 (inactive) | 0.543
27 | O=C1NC(=O)C(=Cc2ccc3c(c2)OC(F)(F)O3)S1 | 0.912 (inactive) | 0.633 | 8930 | 9790 | -0.318 (inactive) | -0.248
28 | CC(Oc1cc(-n2cnc3ccc(CN4CCN(C)CC4)cc32)sc1C(N)=O)c1ccccc1C(F)(F)F (centres undefined) | 1.2 (inactive) | 0.688 | 1290 | 1080 | 0.375 (inactive) | 1.78
29 | Nc1ncnc2c1ncn2C1OC(CO)C(O)C1O (centres undefined) | 0.838 (inactive) and 0.824 (inactive) | 0.867 and 1.17 | 6490 and 8470 | 7740 and 10300 | -0.00177 (inactive) and -0.197 (inactive) | -2.04 and 0.972
30 | NC(=O)Nc1cc(-c2cccc(F)c2)sc1C(=O)NC1CCCNC1 (centres undefined) | 1.01 (inactive) | 0.785 | 866 | 858 | -0.543 (inactive) | -2.7
31 | O=C(NCC(O)CO)c1ccncc1Nc1ccc(I)cc1F (centres undefined) | 1.05 (inactive) | 0.75 | 3270 | 3120 | -0.688 (inactive) | -1.18
32 | CCN1CC(C)n2c(c(O)c3c(=O)n(Cc4ccc(F)c(Cl)c4)nc(C(=O)NC)c32)C1=O (centres undefined) | 1.07 (inactive) | 0.451 | 7640 | 7150 | -0.423 (inactive) | 0.325
33 | CCC(C)[C@H]1O[C@]2(CCC1C)CC1C[C@@H](CC=C(C)C(O[C@H]3CC(OC)C(O[C@H]4CC(OC)C(O)C(C)O4)C(C)O3)C(C)C=CC=C3CO[C@@H]4C(O)C(C)=C[C@H](C(=O)O1)[C@]34O)O2 (some centres undefined) | 1.18 (inactive) | 0.443 | 3750 | 3170 | -0.0305 (inactive) | 0.298
34 | CC(=O)C1CC[C@H]2[C@@H]3CC=C4CC(O)CC[C@]4(C)[C@@H]3CC[C@]12C (some centres undefined) | 0.983 (inactive) | 0.867 | 7780 | 7910 | -0.328 (inactive) | 0.251
35 | COc1ccc(C2CC(=O)c3c(O)cc(OC4OC(COC5OC(C)C(O)C(O)C5O)C(O)C(O)C4O)cc3O2)cc1O (centres undefined) | 0.944 (inactive) and 0.996 (inactive) | 0.804 and 0.887 | 9100 and 9620 | 9630 and 9660 | -0.317 (inactive) and -0.329 (inactive) | 0.0192 and 0.287
36 | O=C(C=Cc1ccc(O)c(O)c1)c1ccc(O)cc1O | 0.953 (inactive) | 0.45 | 8780 | 9210 | -0.304 (inactive) | -0.063
37 | Cc1ccc(-n2sc(=O)n(Cc3ccc(F)cc3)c2=O)cc1 | 0.959 (inactive) | 0.337 | 8430 | 8790 | -0.268 (inactive) | -0.132
38 | OCc1ccc(OC2OC(CO)C(O)C(O)C2O)cc1 (centres undefined) | 0.984 (inactive) | 0.233 | 8280 | 8420 | -0.247 (inactive) | -0.122
39 | CNC(=O)c1ccccc1Sc1ccc2c(C=Cc3ccccn3)n[nH]c2c1 | 0.918 (inactive) | 0.851 | 2240 | 2440 | 1.15 (inactive) | -0.442
40 | c1ccc(NCc2ccc(CNc3ccccn3)cc2)nc1 | 0.944 (inactive) | 0.525 | 7360 | 7790 | -0.161 (inactive) | -0.0229
41 | CC(=O)O[C@@]1(C(C)=O)CC[C@H]2[C@@H]3CC(C)C4=CC(=O)CC[C@]4(C)[C@@H]3CC[C@@]21C (some centres undefined) | 0.92 (inactive) | 0.806 | 7550 | 8200 | -0.365 (inactive) | -0.106
42 | Cn1ncnc1C1c2n[nH]c(=O)c3cc(F)cc(c23)NC1c1ccc(F)cc1 (centres undefined) | 0.895 (inactive) | 1.04 | 2740 | 3060 | -0.229 (inactive) | -0.124
43 | COC1C=CO[C@]2(C)Oc3c(C)c(O)c4c(O)c(c5c(nc6cc(C)ccn65)c4c3C2=O)NC(=O)C(C)=CC=CC(C)C(O)C(C)C(O)C(C)C(OC(C)=O)C1C (some centres undefined) | 0.885 (inactive) | 1.2 | 7180 | 8110 | -0.112 (inactive) | 0.022
44 | CC(C)CC(C=O)NC(=O)C(CC(C)C)NC(=O)C(CC(C)C)NC(=O)OCc1ccccc1 (stereo not drawn) (Cbz-Leu-Leu-Leu-aldehyde; configuration not given here) | 0.872 (inactive) | 0.735 | 2300 | 2640 | -0.114 (inactive) | -3.43
